# The list is not random: actives were taken first. Their share in the collection is about 7.5%.
# ELG1 genotoxic = qHTS screen for small molecules that induce genotoxicity in human embryonic kidney (HEK293T) cells expressing luciferase-tagged ELG1; HEK293T ELG1-luciferase reporter, luminescence, 16 h; Potency, µM (titrated, usually from 46 µM), hits mostly activators; hit rate 1.3% among 330,000; AID 504466, 2011; further: nearly all actives have a fitted effect of over 60% in size
#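 Genotoxicity was scored as increased ELG1-luciferase reporter signal, measured by ONE-Glo luminescence (30 min, room temperature). Compound or vehicle exposure of the HEK293T reporter cells lasted 16 hr at 37°C.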
# Rab9 prom act = qHTS Assay for Rab9 Promoter Activators | Huh7 Rab9 promoter-luciferase reporter, luminescence, 24 h | Potency, µM (doses to about 9.22 µM), most hits filed as activators | hit rate 2.8% among 320,000 | AID 485297, 2010; further: nearly all actives have a fitted effect of over 60% in size
#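 Huh7 reporter line, Rab9 promoter upstream of luciferase. Compound exposure 24 h at 37 °C in reduced-serum medium with 10% FBS. Read-out: luminescence.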
# FLuc counter = qHTS profiling assay for firefly luciferase inhibitor/activator using purifed enzyme and Km concentrations of substrates (counterscreen for miR-21 project); Luciferin 4-monooxygenase (Photinus pyralis), P08659; purified FLuc, Km substrates, luminescence inhibition; Potency, µM (highest dose often 57.5 µM), hits mostly inhibitors; hit rate 6.9% among 360,000; further: nearly all actives have a fitted effect of over 55% in size
# Target sequence (P08659 whole entry, looked up): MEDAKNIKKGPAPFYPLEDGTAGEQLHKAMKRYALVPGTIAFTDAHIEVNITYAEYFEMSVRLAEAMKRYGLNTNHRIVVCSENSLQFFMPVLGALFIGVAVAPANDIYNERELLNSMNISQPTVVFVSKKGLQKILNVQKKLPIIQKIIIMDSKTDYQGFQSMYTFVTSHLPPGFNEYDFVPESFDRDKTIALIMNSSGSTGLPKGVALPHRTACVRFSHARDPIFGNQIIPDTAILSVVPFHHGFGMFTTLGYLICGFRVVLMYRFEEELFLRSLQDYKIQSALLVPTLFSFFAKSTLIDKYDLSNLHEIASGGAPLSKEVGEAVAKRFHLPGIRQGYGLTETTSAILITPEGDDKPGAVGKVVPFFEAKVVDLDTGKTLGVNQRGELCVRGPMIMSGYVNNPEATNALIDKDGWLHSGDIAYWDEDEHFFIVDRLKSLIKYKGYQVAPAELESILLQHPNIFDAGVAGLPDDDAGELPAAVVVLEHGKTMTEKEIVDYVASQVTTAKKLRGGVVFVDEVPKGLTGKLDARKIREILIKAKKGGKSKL
#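 Purified P. pyralis luciferase, 10 nM final, with Km-level 10 uM D-luciferin and 10 uM ATP in 50 mM Tris acetate pH 7.5, 10 mM Mg acetate, 0.01% Tween-20, 0.05% BSA; 6-point qHTS titration about 60 µM downward; luminescence read.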
# NPC1 prom act = qHTS Assay for NPC1 Promoter Activators. Huh7 NPC1 promoter luciferase reporter, 24 h. hit rate 2.4% among 320,000. Potency, µM (titrated, usually from 9.22 µM), most hits filed as activators; further: nearly all actives have a fitted effect of over 60% in size
#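 Luciferase expression driven by the NPC1 promoter was measured in stably transfected Huh7 cells after a 24 h compound incubation, using a luciferase reagent and a luminescence read.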
# SMN2 splice up = qHTS Assay for Enhancers of SMN2 Splice Variant Expression; HEK293 SMN2-luciferase splicing reporter, luminescence, 30-36 h; Potency, µM (series often up to 46.1 µM), hits mostly activators; hit rate 2.8% among 210,000; further: nearly all actives have a fitted effect of over 55% in size
#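 qHTS luciferase splicing reporter: luminescence rises when SMN2 exon 7 is included in transfected HEK293 cells. Compound exposure lasted 30-36 h at 37C, with 4.5 mM final sodium butyrate as control, followed by a ONE-Glo read.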
# Luc counter = Counterscreen for Luciferase (Kinase-Glo TM) Inhibition | Luciferin 4-monooxygenase (Photuris pensylvanica), Q27757 | Kinase-Glo luciferase, ATP luminescence, 8 min | Potency, µM (doses to about 38.3 µM), hits mostly inhibitors | hit rate 0.28% among 200,000; further: nearly all actives have a fitted effect of over 60% in size
#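 Light output from Kinase-Glo luciferase with luciferin and 10 uM ATP in 50 mM imidazole pH 7.2, KCl, MgCl2, Tween 20, BSA; compound pin-delivered, 8-min ambient incubation, then luminescence read.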
# Hits are given with their value; - = inactive; ? = inconclusive; . = no result given; [ ] = dose if it differs, or a comment. The call rests on the fitted dose curve; in most records, active means well fitted curve in the direction sought with a large enough effect; inconclusive means small, poorly fitted or top-dose-only effect, or another doubt; inactive means no such curve, though single readings can be large; an effect the other way counts as inactive or inconclusive.
SMILES,ELG1 genotoxic,Rab9 prom act,FLuc counter,NPC1 prom act,SMN2 splice up,Luc counter
COc1cc(Cl)cc(/C=C/c2ccc3ccccc3n2)c1OC(C)=O,?,2.5µM,6.7µM,2µM,2.5µM,-
CCN1C(=O)C(=O)N(CC(=O)NC(C)CCc2ccccc2)C1=O (stereo unspecified),-,-,-,-,.,.
COc1ccc(C(=O)Nc2nc3ccc(S(C)(=O)=O)cc3s2)cc1,-,-,?,-,-,-
O=C(Nc1cccc(Cl)c1)c1cnn2cccnc12,?,2µM,7.57µM,?,10µM,-
O=C(Nc1ncc2c(n1)-c1ccccc1CC2)c1cccs1,-,-,19µM,-,-,-
COC(=O)C1=C(C)NC(=O)/C1=C\c1cc(C)n(-c2cccc(C)c2)c1C,-,-,26.9µM,-,-,-
CCCn1nnc(NC(=O)Cc2ccccc2)n1,-,-,-,-,-,-
COc1ccccc1C(=O)Nc1c(C(=O)N2CCN(C)CC2)oc2ccccc12,-,-,-,-,.,.
Clc1cc(Cl)cc(Nc2ncnc(-n3cccc3)n2)c1,-,-,-,-,.,.
Cc1cc([N+](=O)[O-])ccc1NC(=O)C(C)NC1CCCCC1 (stereo unspecified),-,-,-,-,.,.
O=C(c1cnc2cc(-c3ccccc3)nn2c1)c1cc([N+](=O)[O-])ccc1O,.,.,?,.,-,.
Cc1[nH]n(-c2ccccc2)c(=O)c1CCOC(=O)c1cccc(C(F)(F)F)c1,-,-,-,-,-,-
CCOC(=O)c1noc2ncnc(Nc3cc(Cl)c(OC)cc3OC)c12,.,.,-,.,.,.
COc1ccccc1C(=O)NN1C(=O)/C(=C/c2cccn2C)SC1=S,-,-,?,-,.,.
O=C1C(=O)N(C2CCN(C(=O)c3cccc(Cl)c3)CC2)CCN1Cc1ccc(F)cc1,.,.,-,.,.,.
O=C(NCCC1=CCCCC1)c1cnccn1,14.6µM,3.16µM,?,?,11.2µM,-
Cc1ccc(-c2nn3c(-c4ccc(C)cc4)nnc3c3ccccc23)cc1,.,.,-,.,-,.
COc1cccc(/C=N/Nc2nc(Nc3ccccc3)nc(-n3nc(C)cc3C)n2)c1O,-,-,6µM,-,-,-
O=C(/C=C/c1ccc(-c2ccccc2)cc1)NCc1cccnc1,-,-,7.57µM,-,.,.
CCOc1c(Cl)cc(C(=O)Nc2cccc(C(=O)O)c2)cc1Cl,?,0.708µM,3.01µM,0.562µM,.,-
COc1cccc(C(=O)Nc2nc3c(s2)CN(C)CC3)c1,-,?,19µM,?,-,-
Cc1cc(C(=O)COC(=O)c2ccc(Cl)c(S(N)(=O)=O)c2)c(C)n1CC1CCCO1 (stereo unspecified),?,0.71µM,1.5µM,0.79µM,.,.
Cc1ccc2nc(Nc3ccc4[nH]c(=O)[nH]c4c3)c(-n3nc(C)cc3C)nc2c1,?,?,0.849µM,-,17.8µM,-
O=C(OCC(=O)N(C1CCCCC1)C1CCCCC1)c1ccc(O)cc1,-,-,-,-,.,.
C=CCn1c(C)cc(C(=O)COC(=O)CCc2cc(OC)c(OC)c(OC)c2)c1C,-,.,.,.,.,.
SMILES,ELG1 genotoxic,Rab9 prom act,FLuc counter,NPC1 prom act,SMN2 splice up,Luc counter
Clc1ccc2nc(CSc3nncn3-c3ccccc3)cn2c1,-,-,-,-,-,-
Cc1cccc(NC(=O)CSc2nnc(-c3ccccc3C)o2)c1,?,4µM,-,?,13µM,-
O=C1CC(c2ccccc2)CC(O)=C1C=Nc1cccc(Cl)c1 (stereo unspecified),-,-,7.6µM,-,-[1.84 µM],-
COC(=O)c1ccc(NC(=O)c2ccc(NS(=O)(=O)c3cccc4cccnc34)cc2)cc1,-,-[1.84 µM],17µM,-,.,.
CCOc1ccccc1NC(=O)N1CCN(S(=O)(=O)c2ccc3c(ccn3C)c2)CC1,.,.,-,.,-,.
Cn1c(/N=C/c2ccccc2[N+](=O)[O-])nc2ccccc21,-,-,1.7µM,-,.,.
O=C(c1ccncc1)N1CCC[C@@]2(CCN(c3ccccc3)C2)C1,.,.,.,.,-,-
Cn1c(-c2ccccc2)cnc1SCC(=O)N1CCCCC1,?,0.32µM,1.2µM,0.4µM,1.4µM,-
CC(O)CN=c1cc(-c2ccccc2)oc2ccc(Cl)cc12 (stereo unspecified),?,?,15µM,?,-,-
O=C(Nc1cnc2ccccn2c1=O)c1ccc(Cl)cc1,?,2.2µM,15µM,3.5µM,35µM,-
CCOC(=O)c1c(NC2=NS(=O)(=O)c3ccccc32)sc2c1CCCCC2,-,?,-,1.4µM,.,.
CCN(C(=O)C1CCCN1S(=O)(=O)c1ccc2c(c1)n(C)c(=O)c(=O)n2C)c1ccccc1 (stereo unspecified),-,-,-,-,.,.
COc1ccc(C2=C/C(=C\c3ccccc3OC(C)=O)C(=O)O2)cc1,-,-,?,-,.,.
Cc1cccc(NC(=O)c2cnn(-c3ccccc3)c2C)c1C,?,4µM,?,2.8µM,.,.
CCN1CCN(C(=O)C(C)Oc2ccc(S(=O)(=O)N3CCCC3)cc2C(N)=O)CC1 (stereo unspecified),-,-,-,-,.,.
COc1ccccc1Nc1nc(-c2cccc(N3C(=O)c4ccccc4C3=O)c2)cs1,-,-,6.7µM,-,-,-
CCCCCc1ccc(-c2cn(Cc3cccc(OC)c3)nn2)cc1,-,-,?,-,.,.
CN(C)S(=O)(=O)c1cccc(NC(=O)COC(=O)CCSc2ccc(Cl)cc2)c1,-,-,21µM,-,-,-
O=C1CCCC1C(=O)Nc1ccc2ccccc2c1 (stereo unspecified),-,-,16.9µM,-,.,.
O=C(NC(=S)Nc1cccnc1)c1cc2ccccc2o1,?,-,6.7µM,-,.,-
O=C(NCCc1ccc(Cl)cc1)c1cccc(NC2=NC3CS(=O)(=O)CC3S2)c1 (stereo unspecified),-,-,17µM,-,.,.
Cc1ccc(CCNC(=O)C2CCN(Cc3nc(-c4ccccc4C)oc3C)CC2)cc1,.,.,-,.,-,.
Clc1ccccc1-c1nc(-c2ccncc2)no1,10µM,1.3µM,6.7µM,4µM,?,-[7.66 µM]
COc1ccc(C(=O)Nc2cc(C(=O)NCCc3ccccc3)ccc2Cl)cc1,-,-,?,-,10µM,-
CC(=O)c1sc(NC(=O)c2cc(S(=O)(=O)N3CCOCC3)ccc2F)nc1C,-,-,.,-,.,.
Cc1cc(OC(=O)c2ccccc2F)c([N+](=O)[O-])c(=O)[nH]1,-,-,-,-,.,.
COc1cccc(-n2ccn(CC(=O)c3ccc(F)cc3)c(=O)c2=O)c1,.,.,-,.,.,.

# Assay outcomes as filed in PubChem BioAssay.
